# Reference: PubChem BioAssay
# The source made the active and inactive calls.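 How the source made its calls: active means inhibition above 20% together with a positive visual image hit; inconclusive means visual image hit but inhibition not above 20%; inactive means no visual image hit.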
# Assay: inhibitors of TNFa-induced NFkB p65 translocation, primary screen, imaging, HUVEC, MLSMR starter and 10KST1 sets (AID 438);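 further: compound added about 3h40 before a 20 min TNFalpha stimulation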;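 on inhibition: signal is the nuclear over cytoplasmic p65 intensity ratio per well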
# Conditions: HUVEC TNFa-induced p65 nuclear translocation; cell count: measured here: nuclei count (cytotoxicity indicator), at 2.08 µM; inhibition: at 2 µM, stronger effect = higher value, 0% TNFa-plus-vehicle, 100% no-TNFa wells
SMILES,cell count,inhibition
N#Cc1c(-c2ccc3c(c2)OCO3)csc1N,584,-4.7% (inactive)
Cc1ccc(Cn2c(SCC(N)=O)nc3c2c(=O)n(C)c(=O)n3C)cc1,582,-6.2% (inactive)
C#CCOC(=O)C1C2C=CC(C2)C1C(=O)O (configuration not stated),394,9.9% (inactive)
Cc1nc2ncnn2c(N2CCC(C(=O)NCC3CCCO3)CC2)c1Cc1ccccc1 (configuration not stated),642,-10.1% (inactive)
CCC(=O)Nc1nn(C)c2nc3c(C)cccc3cc12,724,-9% (inactive)
Cc1cc(NC(=O)C(C)(C)C)no1,507,-8.7% (inactive)
CCN(CC(=O)Nc1ccc2c(c1)CCC2)Cc1nc2ccccc2c(=O)[nH]1,382,1.3% (inactive)
Cc1ccc(S(=O)(=O)NCC(=O)OCC(=O)Nc2ncc(Cl)cc2Cl)cc1,412,-0.4% (inactive)
O=C(CN1C(=O)c2ccccc2C1=O)Nc1ccc(S(=O)(=O)NCC2CCCO2)cc1 (configuration not stated),389,-6% (inactive)
Cc1cc(C)nc(SCc2nnc(SCC(=O)Nc3ncc(C)s3)n2Cc2ccco2)n1,422,3% (inactive)
COc1ccc(C(C)NC(=O)c2ccoc2C)cc1OC (configuration not stated),307,-8.9% (inactive)
Cc1nc(C)n(C(C)CC(=O)O)n1 (configuration not stated),635,0.7% (inactive)
Cc1cccc(N(CC(=O)N2CCCC2)S(=O)(=O)c2ccccc2)c1C,288,-2.3% (inactive)
CCC1(C)Cc2c(sc3nc(SCC(=O)O)[nH]c(=O)c23)CO1 (configuration not stated),549,-14.6% (inactive)
Cc1cc(NC(=O)CSc2nc(C3CC3)nc3sc4c(c23)CCC(C)C4)no1 (configuration not stated),321,-1.3% (inactive)
CCN(CC)C(c1ccc(C)cc1)c1nnnn1C1CCCCC1 (configuration not stated),438,-6.7% (inactive)
COc1ccc(NC(=O)CSc2nc(C)cc(C(F)(F)F)n2)cc1,648,-3.3% (inactive)
CC1CN(C(=O)CSc2ncnc3sccc23)CC(C)O1 (configuration not stated),356,-0.9% (inactive)
CC1CCCC(C)N1CCNC(=O)C1CCN(S(=O)(=O)N2CCCCC2)CC1 (configuration not stated),383,4.2% (inactive)
COc1ccc(C(=O)Nc2ccc(Cl)c(Cl)c2)c(OC)n1,799,-7.1% (inactive)
CC(C)(C)c1ccc(C(=O)N2CCC(C(=O)NCc3ccncc3)CC2)cc1,344,-5.2% (inactive)
CCc1nnc(NC(=O)CSc2nc(-c3ccc(OC)cc3)ns2)s1,203,-10.4% (inactive)
COC(=O)c1ccc(NC(=O)C2C3CCC(C3)C2C(=O)O)cc1 (configuration not stated),416,2.5% (inactive)
c1ccc(-c2nc3cnccn3c2Nc2ccc3c(c2)OCCO3)cc1,606,-36.1% (inactive)
CCOCC(O)CS(=O)Cc1ccccc1 (configuration not stated),343,-7.4% (inactive)
Cc1ccc(OCC(O)Cn2c(NCCc3ccccc3)nc3c2c(=O)[nH]c(=O)n3C)cc1 (configuration not stated),421,-1.8% (inactive)
